# PubChem BioAssay AID651994 (Sanford-Burnham Center for Chemical Genomics, 2013)
# About 790 (32%) of roughly 2,500 compounds were called active. A selection follows. Values without a mark were called inactive.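 The calls were made as follows: active = mean cytotoxicity at 5 µM above about 25% (limit read from the data); inactive = the rest.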
# Assay: cell viability loss, Sufu-null reporter line – ATP luminescence, single concentration, cytotoxicity control for Gli-SUFU antagonist project, confirmation (AID 651994);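 also: cells exposed to compound overnight for roughly 16 to 18 hours; plate controls were DMSO wells with cells for no effect and medium without cells for full effect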
# Details: Sufu-KO-LIGHT cells cytotoxicity, at 5 µM, hits give high values
row,SMILES,cytotoxicity
1,CC1(C)Cc2ccccc2/C(=C/C(=O)c2ccccc2)N1,4.12%
2,O=C(Nc1nc2ccc([N+](=O)[O-])cc2s1)c1ccc(S(=O)(=O)N2CCCc3ccccc32)cc1,23.2%
3,CC(C)OCC(O)CN1CCN(C(c2ccccc2)c2ccccc2)CC1 (configuration not stated),16.3%
4,Cc1ccc(C(=O)C[n+]2cc(-c3ccccc3)n3c2CCCCC3)cc1,38.4% (active)
5,Cc1cc([N+](=O)[O-])c(-c2ccc(/C=N/n3cnnc3)o2)cc1Cl,3.83%
6,COc1cc(C(=O)OC2CCOC2=O)c([N+](=O)[O-])cc1OC (configuration not stated),3.16%
7,Cc1ccc(S(=O)(=O)N2C[C@@H]3CCCC[C@@H]3[C@@H](C)[C@H]2c2cn(Cc3ccccc3)c3ccc(F)cc23)cc1,7.61%
8,CCN(CC)CCNC(=O)c1ccc(NC(=O)c2cc(-c3ccncc3)nc3ccccc23)cc1,16.3%
9,COc1ccc(C(=O)NC2CCCc3c2cnn3-c2cccc(C)c2C)c(OC)n1 (configuration not stated),26.7% (active)
10,CCc1ccc(C2C(C#N)=C(N)N(N3CCOCC3)C3=C2C(=O)CC(C)(C)C3)s1 (configuration not stated),25.2% (active)
11,Cc1cc(C(=O)CSc2nc(N)cc(=O)[nH]2)c(C)n1-c1cccc(F)c1,34.2% (active)
12,CSc1ncccc1C(=O)Nc1nc2ccc(F)cc2s1,28.1% (active)
13,C/C(=N\Nc1ccc(Cl)nn1)c1ccccc1O,23.9%
14,Cc1cc2[nH]ncc2cc1NC(=S)NC(=O)c1ccccc1,2.37%
15,COC(=O)Cc1[nH]n(-c2nc3ccccc3s2)c(=O)c1C(C)=Nc1ccc(OC)cc1,15.6%
16,O=C1C=C(c2ccnc3cc(Cl)ccc23)C[C@@H](c2ccc3c(c2)OCO3)C1,30.6% (active)
17,Nc1ccc(C(=O)N2CCN(S(=O)(=O)c3ccc(Cl)cc3)CC2)cc1[N+](=O)[O-],14.4%
18,COc1ccccc1/C=C/CN1CCC(CO)(Cc2ccccc2)CC1,-4.47%
19,c1c2c(cc3sc(N4CCCCC4)nc13)OCCO2,51.8% (active)
20,O=C(c1cc(Cl)cc(Cl)c1)N1CCC(=O)N(C(COCc2ccccc2)Cc2ccccc2)CC1 (configuration not stated),21.8%
21,CCCOc1ccccc1C1CC(=O)Nc2cc3c(cc21)OCO3 (configuration not stated),48.1% (active)
22,CCCCC(=O)NC(c1ccc(OC)c(OC)c1)c1ccc2cccnc2c1O (configuration not stated),19.2%
23,O=C(CN1C(=O)c2ccccc2S1(=O)=O)N1CCc2ccccc21,36.9% (active)
24,CCCOc1ccc(Cc2c(Cl)nc(SC)nc2NC)cc1,31.8% (active)
25,Cc1ccc(Nc2nc(N3CCOCC3)nc(N3CCOCC3)n2)cc1Cl,40.8% (active)
26,CCN(CCO)C(=S)Nc1cc(C(=O)OC)ccc1C(=O)OC,18.2%

row,SMILES,cytotoxicity
1,CN(C)CCN(C(=O)C1CCCCC1)c1nc2cc3c(cc2s1)OCO3,20.3%
2,COc1ccccc1CCNC(=O)C(=O)NCCC1CCCCN1S(=O)(=O)c1cccs1 (configuration not stated),20.7%
3,O=C(Cn1cc(C(=O)C2CC2)c2ccccc21)Nc1ccccc1Cl,16.3%
4,C=CCn1c(SCC(=O)CC(=O)OCC)nc2cc(C(=O)N3CCC(C(N)=O)CC3)ccc2c1=O,3.69%
5,Cc1ccc(S(=O)(=O)N(Cc2cc3ccccc3[nH]c2=O)CC2CCCO2)cc1 (configuration not stated),5.2%
6,CC(=O)OCCC(C)C,-7.84%
7,CN(C)CCSc1nc(N)c2c3c(sc2n1)COC(C)(C)C3,9.54%
8,O=[N+]([O-])c1ccc(N2CCN(CC(O)COc3ccccc3)CC2)cc1 (configuration not stated),30.6% (active)
9,COc1cccc2cc(C(N)=O)/c(=N\NC(=O)c3ccccc3)oc12,19.1%
10,O=C(NCCOCc1ccc(Cl)cc1)c1ncn[nH]1,18.8%
11,COc1cc(C(=O)OC(C)C(=O)NCC2CCCCC2)cc(NC(=O)c2ccco2)c1OC (configuration not stated),-2.91%
12,CC(C)(C)c1ccc(Oc2ccc(N)cc2)cc1,18.4%
13,O=C1/C(=C\c2cccnc2)CN(Cc2ccccc2)C/C1=C\c1cccnc1,10.1%
14,COc1ccc(OC)c(Cc2cnc3nc(N)nc(N)c3c2C)c1,15.7%
15,N#Cc1ccc(C(=O)Nc2nc(-c3cccs3)c(C(=O)C(F)(F)F)s2)cc1,32.7% (active)
16,O=C(CN1CCN(S(=O)(=O)c2cc(Cl)ccc2Cl)CC1)c1ccc(O)c(O)c1,14.6%
17,CN(C)C(CNC(=O)Cc1ccc([N+](=O)[O-])cc1)c1ccccc1 (configuration not stated),15.4%
18,CCCc1nc(N)nc2c1C(=O)CC(C)(C)C2,5.9%
19,Cc1ccccc1C(=O)NC(=S)Nc1ccc(N2CCN(C(=O)c3ccccc3)CC2)cc1,32.2% (active)
20,O=c1c2ccccc2nc2n1C(CSCc1cccc(C(F)(F)F)c1)CS2 (configuration not stated),34.2% (active)
21,O=C1/C(=C/c2ccc(F)cc2)SC(=S)N1NS(=O)(=O)c1ccccc1,16.4%
22,CN(C)c1cc[n+](Cc2ccccc2)cc1,33.3% (active)
23,O=C(C[C@H]1C/C=C\C[C@@H](NC(=O)OCC2c3ccccc3-c3ccccc32)C(=O)O[C@@H](c2ccccc2)CNC1=O)N[C@H](CO)Cc1ccccc1,18.6%
24,NS(=O)(=O)c1ccc(CCNC(=O)CCCn2c(SCC(=O)N3CCCC3)nc3ccsc3c2=O)cc1,-12.7%
25,CC(=O)Nc1ccc(NC(=O)c2ccc3c(c2)C(=O)N(c2ccccc2C)C3=O)cc1,24.5%
26,COc1ccc(/C=N/N=C2/C(=O)Nc3ccccc32)cc1O,-0.38%

row,SMILES,cytotoxicity
1,CCNC(=S)N(CCN(CC)CC)Cc1cc2cc3c(cc2[nH]c1=O)OCO3,6.68%
2,CC(C)Oc1ccc(/C=N/NC(=O)c2nnn(-c3nonc3N)c2CN(C)C2CCCCC2)cc1,9.64%
3,Cc1nonc1C1CCCN1C(=O)c1cc(COc2cccc(C(F)(F)F)c2)on1 (configuration not stated),29.3% (active)
4,COC(=O)c1ccccc1NC(=O)C1(S(=O)(=O)c2ccc(Cl)cc2)CC1,-1.28%
5,COc1ccc(C(=O)NCc2nnc(SCCOc3ccccc3)n2C)cc1,10.2%
6,Cc1c(Cl)c([N+](=O)[O-])nn1Cc1ccc(C(=O)N/N=C\c2cc(Cl)ccc2O)o1,29% (active)
7,Cc1ccc(NC(=S)Nc2ccc(F)cc2)cc1,25.1% (active)
8,Cc1cccc(NS(=O)(=O)c2ccc(-c3cnc(C4CC4)o3)cc2)c1,54.4% (active)
9,CC(=O)Nc1cccc(OCC(=O)/C=C2\N(C)c3ccccc3C2(C)C)c1,23.9%
10,CC1(C)CC2CC(C)(CN2c2ncnc3ccc(Br)cc23)C1 (configuration not stated),38.5% (active)
11,CNc1ccc(SC#N)cc1,3.32%
12,CNc1nnc(-c2ccco2)s1,-0.36%
13,O=C(Nc1cc2c3c(c1)C1CCCC1CN3CC1CCCC21)c1ccc([N+](=O)[O-])cc1 (configuration not stated),29.3% (active)
14,C/C(=N\NC(=O)Cc1ccc(Cl)cc1)c1ccccn1,38.9% (active)
15,CCOc1ccc(-n2c(O)c(/C=N/c3ccnn3Cc3ccncc3)c3ccccc3c2=O)cc1,23.8%
16,Cc1ccc(-c2nc3c(cnn3-c3ccccc3)c(=O)o2)cc1,8.43%
17,CC(=O)N1CCCc2cc(S(=O)(=O)N3CCCC(C(=O)N4CCN(c5cccc(Cl)c5)CC4)C3)ccc21 (configuration not stated),24.2%
18,CCc1c(C)[nH]c(=S)c(C#N)c1C,9%
19,O=C(O)c1ccc(N/N=C/c2ccc3ncccc3c2)cc1,22.3%
20,CC1CC2=C(CC1/C=N/NC(N)=S)C(C)(C)CCC2 (configuration not stated),11.9%
21,O=C(Nc1cccc(S(=O)(=O)Nc2ccc(Cl)cc2)c1)c1ccc2c(c1)OCCO2,28.9% (active)
22,COc1ccc2nc(SCC(=O)Nc3c(C)cc(C)cc3C)[nH]c2c1,11.7%
23,Cc1ccc(O)c(NC(=O)COc2cc(C)ccc2C)c1,-3.46%
24,Cc1cc(NC(=O)c2cccc(N3C(=O)CCC3=O)c2)no1,8.93%
25,CCCC1=Nc2cc(C(=O)NCc3ccco3)ccc2Sc2ccccc21,53.8% (active)
